SMILES strings stand for the structures. This is part of a sample that, as a whole, favours compounds with a hit. Of some 83,000 tested, about 20% had one in any assay.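 Interpretation: 100, growth as untreated; towards 0, rising growth inhibition; 0, no net growth; 0 to -100, cell death. Compounds scoring below 10 were considered active.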 Values without a mark were called inactive. The source made the active and inactive calls.

The experiment has as its system U251 CNS. Kind of experiment: NCI-60 one-dose screen, 48 h (100 = growth as untreated, 0 = no growth, -100 = all killed). Conditions: 10 µM unless noted.
Consider `Oc1cccc2ccc(-c3nnc(SCc4ccc(O)c5ncccc45)o3)nc12`, for which the growth was 13.3%. With `COC(=O)c1[nH]nc2c1C1(C(=O)N(C)c3ccccc31)C(C#N)=C(N)O2` (centres undefined), the growth is 105%. For `Cc1ccc2sc3c(c2c1)OC(N)=C(C#N)C3c1ccc(Cl)cc1` (centres undefined), the growth is 96.3%. As for `CC1=NC2=NN3C(=NN2C(c2ccccc2)=C1)N=NC(c1ccc(Br)cc1)=C3c1ccc(Br)cc1`, the growth was 103%.

Consider `Cn1ccnc1C(=O)/C=C/c1ccc(NC(=O)c2c(F)c(F)c(F)c(F)c2F)cc1`, for which the growth was 99%.

Regarding `COc1ccc(/C=C/C(=O)c2cc(S(N)(=O)=O)c(OC)cc2OC)cc1`, the growth was 68.7%. As for `N#Cc1cccc(CN2CCC3=C(C2)C(=O)N(Cc2ccc(Cl)cc2)C2=NCCCN23)c1`, the growth is 23.7%. Regarding `Cc1nn(-c2ccccc2)c2ncnc(N/N=C/c3ccccc3O)c12`, the growth was 11.2%. As to `COc1ccc(CCN2C(=O)CSC2=S)cc1`, the growth was 102%.

In the case of `CC(=O)N1C(=S)NC(=O)C1CC(C)C` (centres undefined), the growth is 101%. Consider `Cc1ccc2sc3c(c2c1)OC(N)=C(C#N)C3c1cccc(F)c1` (centres undefined), for which the growth is 2.42% (active).

As for `COc1cc(-c2nc(SC(C)C)n(C(C)C)c(=O)c2C#N)ccc1OCc1ccccc1`, the growth is 32.7%. Take `C/C(=N\O)[C@H]1C[C@]23CC[C@]4(C)[C@H](CC[C@@H]5[C@@]6(C)CC/C(=N/O)C(C)(C)[C@@H]6CC[C@]54C)[C@H]2[C@H](C)C1(C)OC3`: the growth was 110%. On to `NS(=O)(=O)c1ccc(-n2cc(-c3cccc(NC(=O)c4ccc(N5CCOCC5)c(C(F)(F)F)c4)c3)nn2)cc1`, for which the growth was 54.2%. On to `O=C1/C(=C/C=C/c2ccco2)SC(=S)N1c1ccccc1`, for which the growth is 49.8%. As to `COc1cc(OC)c(S(N)(=O)=O)cc1C(C)=O`, the growth was 105%. For the compound `CNC(=O)c1cc(Oc2ccc3nc(NC(=O)c4cc(N5CCOCC5)cc(C(F)(F)F)c4)sc3c2)ccn1`, the growth is 72.3%. On to `CCCCCc1ccc(S(=O)(=O)Nc2cccc(-c3csc(NC(=O)CCCCCN4CCN(CCO)CC4)n3)c2)cc1`, for which the growth was 65.8%. With `CNC(=O)c1cc(Oc2ccc3nc(NC(=O)c4cccc(OC(F)(F)F)c4)sc3c2)ccn1`, the growth was 84.3%. In the case of `Cc1cc(C)c(N2C(=O)CC(Nc3ccc(Cl)cc3Cl)C2=O)c(C)c1` (centres undefined), the growth was 104%. On to `Cc1ccc(C(=O)NN2C(=O)/C(=C/C=C/c3ccco3)SC2=S)cc1`, for which the growth is 98.7%. For `CC/C(=C/c1c(O)cccc1OC)c1ccc2c(OC)cccc2[o+]1` the value was 99.5%; for `Cc1ccc2c(c1)C(=O)/C(=C/c1cccc(F)c1)S2`, 101%. For the compound `COc1cc(/C=C2\C(=O)Nc3ccccc32)ccc1OCc1ccc(F)cc1`, the growth was 106%. Consider `N/C(=N\C(N)=N\c1nc2ccccc2s1)c1ccc(C(F)(F)F)cc1`, for which the growth was 41.9%.

Take `CN(C)CCNC(=O)c1ccc(-c2nc3ccc4[nH]ncc4c3c3c2COCC3)cc1`: the growth is 5.37% (active). On to `O=C(Nc1ccc(N=Cc2c(O)[nH]c3ccccc23)cc1)Nc1nccs1`, for which the growth is 42%. For `O=C(Nc1nonc1-c1ccccc1)c1ccc(C(F)(F)F)cc1` the value was 70.1%; for `COc1cccc(C(=O)Nc2cccc(C#Cc3cccc4[nH]nc(N)c34)c2)c1`, 68%. As to `Cn1ccnc1C(=O)/C=C/c1ccc(NC(=O)c2ccc(F)cc2)cc1`, the growth was 23.3%.

On to `Nc1nc(-c2cccc([N+](=O)[O-])c2)c(N=Nc2ccccc2)s1`, for which the growth is 54.3%. For the compound `Cc1ccc(N2C(=O)/C(=C/C=C/c3ccco3)SC2=S)cc1`, the growth is 93.8%. As to `COc1cc(OC)c(S(N)(=O)=O)cc1C(=O)/C=C/c1ccc(C)cc1`, the growth is 14.5%. Turning to `CN1CCC(n2cc(Nc3ncc4c(=O)n(-c5c(Cl)cccc5Cl)cc(Br)c4n3)cn2)CC1`, the growth was 27.6%. Turning to `C#CC(=O)N(c1ccc(OC)cc1OC)C(C(=O)NCC(=O)OCC)c1cccs1` (centres undefined), the growth is 5.16% (active). Turning to `COc1ccc(/C=C(/C)c2ccc3ccc(OC)cc3[o+]2)c(O)c1`, the growth is 84.6%. Take `Cc1ccc(-c2cc3nc(C(Cl)Cl)nc(C)n3n2)cc1`: the growth was 108%. Consider `Cc1ccc(-c2nnc(SCc3ccc(O)c4ncccc34)n2-c2ccccc2)cc1`, for which the growth was -2.5% (active). Consider `CCOc1ccccc1NC1=C(Cl)C(=O)c2nc(C)ccc2C1=O`, for which the growth was 37.9%.

The record behind these values is PubChem BioAssay (NCI).
